Measured values reported in ChEMBL document CHEMBL3988442, “University of Dundee, Small-Polar-MMV Screening Library” (2021).
In all, about 69,000 compounds went through this assay and about 30 (0.04%) showed an effect of 50% or more. This excerpt belongs to a sample that is enriched for strong results.

These compounds were tested against T1, Histidine--tRNA ligase (Trypanosoma cruzi (strain CL Brener)) (UniProt Q4DA54) (assay: Trypanosoma cruzi histidyl tRNA synthetase (Tc-HisRS)). Details: 30 µM.
T1 sequence (whole entry): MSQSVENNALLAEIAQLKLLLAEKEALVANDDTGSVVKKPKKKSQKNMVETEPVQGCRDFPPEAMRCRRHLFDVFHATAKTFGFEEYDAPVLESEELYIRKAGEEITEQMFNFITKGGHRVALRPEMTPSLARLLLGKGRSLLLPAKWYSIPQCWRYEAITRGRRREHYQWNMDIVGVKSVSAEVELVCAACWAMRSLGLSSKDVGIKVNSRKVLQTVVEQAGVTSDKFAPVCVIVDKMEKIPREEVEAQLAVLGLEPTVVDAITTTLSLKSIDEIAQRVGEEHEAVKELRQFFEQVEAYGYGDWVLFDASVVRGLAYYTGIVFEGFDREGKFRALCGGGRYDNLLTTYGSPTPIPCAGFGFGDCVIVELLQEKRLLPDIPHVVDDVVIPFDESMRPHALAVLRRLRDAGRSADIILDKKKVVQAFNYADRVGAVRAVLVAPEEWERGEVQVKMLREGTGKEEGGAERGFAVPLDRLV
Assay type: functional
Set-up: scale not given: direction of the effect not stated beside the values

Compound | Percent Effect [%]
CN1CCN2CCN(Cc3cnc(NCc4ccccc4)nc3)CC2C1 (stereo not drawn) | 9.88
NCC1Cc2cc(-c3nccc(N4CCC(O)CC4)n3)cc(Cl)c2O1 (stereo not drawn) | 53.1
CC/N=c1/c(NC(=O)C2CC2)c(O)oc2ccccc12 | 3.51
CNC1CCN(C2CCN(c3ccc(-c4ccco4)cc3)CC2)CC1 | 35.3
Cn1nccc1C(=O)N1CCN(C(=O)C2CC2)[C@@H]2CS(=O)(=O)C[C@@H]21 | 4.47
COCCN1CCN(Cc2nccs2)[C@H]2CS(=O)(=O)C[C@H]21 | 4.08
CC(C)CN1C(=O)CO[C@@H]2CN(C(=O)CC(F)(F)F)C[C@H]21 | 7.53
CN(Cc1ccsc1)C(=O)Nc1ccc(=O)n(C)c1 | 13
C1CC(CN2C[C@@H]3C[C@@H](c4nnc(C5CC5)o4)O[C@@H]3C2)C1 | 0
CCC1=N[C@@]2(CC[C@@H]3CN(Cc4ccc(C)cc4)C[C@@H]32)C(=O)N1C | 7.41
O=C(Cn1c(=O)nc2n1C(=O)N(c1ccccc1)C2)NC1CCCCC1 | 6.06
c1cc(CN2C[C@@H]3OCCN(CC4CCCO4)[C@@H]3C2)co1 (stereo partly drawn) | 2.94
CN1C(Cn2cccn2)C[C@@H]2CN(Cc3cnn(C)c3)CC[C@@H]21 (stereo partly drawn) | 7
O=C(NCc1ccoc1)Nc1ccc(CN2CCOC2=O)cc1 | 3.25
CCOc1ccc(CCC(=O)N2CC[C@H]3C(=O)NCCO[C@H]3C2)cc1 | 3.45
O=C(C1CCCC1)N1C[C@@H](c2ccsc2)[C@@H]2CN(C3CCCC3)CC[C@@H]21 | 41.7
Cc1nc(CN2C(=O)CC[C@@H]3[C@H]2CCN3C(=O)c2ccno2)cs1 | 8.87
Cn1cc(C(=O)N[C@H]2CN(S(C)(=O)=O)[C@@H]3CCCO[C@H]23)cn1 | 4.9
O=C(c1ccnnc1)N1CC[C@H]2C[C@H](c3ccncn3)O[C@@H]2C1 | 7.44
CC(C)CS(=O)(=O)N1C[C@H]2C[C@H](C(=O)N3CCN(C)CC3)[C@@H](C1)O2 | 7.78
COc1ccc(CNC(=O)Nc2ccc(=O)n(C)c2)cc1 | 76.6
O=C(c1ccnnc1)N1CCN2C[C@H](Oc3cccc(F)c3)C[C@H]2C1 | 1.62
CN(Cc1cccnc1)C[C@H]1OC[C@@H]2CCN(c3ncccn3)C[C@@H]21 | -3.09
CN(CC1CC1)c1ccc2ccc(C(=O)NC3CCCCC3)cn12 | 42.8
COc1ccc(C2CC(=O)Nc3nc(N4CCOCC4)sc32)cc1 (stereo not drawn) | -2.48
CN(C)C(=O)COC[C@]12COC[C@H]1CN(Cc1ccccc1)C2 | 4.67

Compound | Percent Effect [%]
CCN1CC[C@@]2(C(=O)N3CCOCC3)CCN(C(=O)C(C)C)CC[C@@H]12 | 4.85
Fc1ccc(F)c(CN2CCC(c3cc4ncccc4cn3)CC2)c1 | 29.2
COc1cccn(CC(=O)N2CCC3(CCNCC3)C2)c1=O | 10.9
Cn1cc(NC(=O)N2CCCC2c2cccnc2)ccc1=O (stereo not drawn) | 38.6
CNC(=O)[C@H]1C[C@@H]2CN(S(=O)(=O)c3cccc(C)c3)C[C@@H]2N1C | 5.88
Cc1ccc(C(=O)N2C[C@H]3CCC[C@@]3(COCC3CCOCC3)C2)o1 | 14.3
Cn1cc(CN2CC[C@H]3C[C@H](c4nc(C5CC5)cs4)O[C@@H]3C2)cn1 | 1.67
O=C1O[C@@H]2CN(Cc3ccccc3F)C[C@@H]2N1CCCN1CCOCC1 | 10.2
O=C(NC1CC1)[C@@]12CCO[C@@H]1CCN(Cc1ccc3c(c1)OCO3)C2 | 1.11
NCC1Cc2cc(-c3nccc(N4CCC(O)CC4)n3)cc(F)c2O1 (stereo not drawn) | 33.7
O=C(c1ccsc1)N1C[C@H]2CN(Cc3cccc(F)c3)C(=O)[C@H]2C1 | 7.84
NC1CCN(C2CCN(c3ccc(-c4ccco4)cc3)CC2)CC1 | 43.5
Cc1cc(CN2CC[C@H]3C(=O)N(c4ccccc4)CCO[C@H]3C2)no1 | 7.1
O=C(C1CCOCC1)N1C[C@H]2CCC[C@@]2(COc2cccnc2)C1 | 12.8
COc1ccc(CN2C[C@H]3CC[C@](O)(c4ccc(C)cn4)[C@H]3C2)c(F)c1 | -0.54
CCc1cc(N[C@H]2CC[C@@H](N)CC2)n2nc(C)c(C)c2n1 | 1.34
Cn1nc(Cn2ccnc2)c2c1CN(c1ncccn1)C2 | 2.15
Cc1cc(C)nc(N2C[C@H]3OC(=O)N(CCc4cccc(Cl)c4)[C@H]3C2)n1 | 7.82
CCCN1CC[C@@H]2[C@@H](CO[C@H]2CNC(=O)c2nccn2C)C1 | 3.09
Cc1cccnc1CN1CCN(CC(=O)N(C)C)[C@@H]2CS(=O)(=O)C[C@@H]21 | 7.03
Cc1ccc(N2CCC3(CC2)COCCN(c2nccs2)C3)nn1 | 62.3
Cc1ccc(N2CC[C@H]3O[C@H](C(=O)N4CCCCO4)CC[C@H]32)nn1 | -1.11
O=C1[C@H]2CC[C@H](CN(Cc3nnc(C4CC4)o3)C2)N1Cc1cscn1 | 8
CC(C)COC[C@@H]1CC[C@H]2[C@H](CCN2C(=O)c2ccncc2F)O1 | -2.8
CC(=O)N1CCN(c2ccc3ccc(C(=O)NC4CCCC4)cn23)CC1 | 59.4
Cn1cc(N2C(=O)CC[C@@H]3[C@H]2CCN3C(=O)c2cscn2)cn1 | 8.16

Compound | Percent Effect [%]
Cc1ccnc(OC[C@@]23CCO[C@@H]2CCN(c2ncccn2)C3)n1 | 9.2
CN(C)CCNC(=O)c1ccc2ccc(N(C)CC3CC3)n2c1 | -9.13
O=C1C[C@H]2[C@@H](CCN2C(=O)Cc2cccs2)N1Cc1cccnc1 | 0.752
O=C(c1cnccn1)N1C[C@@H]2CCN(c3cccnc3)C[C@@H]2C1 | 2.96
O=S1(=O)CCN(Cc2cccnc2)[C@H]2CCN(c3ncccn3)CC[C@H]21 | 6.95
Cc1cccc(C(=O)N2C[C@H](NS(C)(=O)=O)[C@@H]3OCCC[C@@H]32)n1 | 12.6
CC(C)=CCN1C(=O)[C@H]2CC[C@@H]1CN(c1ncccc1C(N)=O)C2 | -2.41
COc1cc(N2CC[C@H]3O[C@@H](C(=O)NC4CCCC4)CC[C@H]32)ncn1 | 0
O=C1[C@@H]2CCN(Cc3ccc(F)cc3)C[C@@H]2OCCN1c1cccnc1 | 8.02
COc1cccn(CC(=O)N2CCCC3(CCOCC3)C2)c1=O | 9.9
O=C([C@H]1C[C@@H]2CCN(c3cccc(F)c3)C[C@H]2O1)N1CCCC1 | 0.952
CN(C)C(=O)N1CCN(c2ccc3ccc(C(=O)NC4CC4)cn23)CC1 | 36.9
CC(C)CN1CCS(=O)(=O)[C@@H]2CCN(S(=O)(=O)C3CC3)CC[C@@H]21 | 1.07
Cn1cc(CN2CC[C@H]3OCC[C@@H](C(=O)Nc4cnccn4)[C@@H]3C2)cn1 | -1.22
COCCN1CCN(c2ccc3ccc(C(=O)NC4CC4)cn23)CC1 | 35
Cn1cc(NC(=O)NCc2ccsc2)ccc1=O | 72.7
COC(=O)c1ccc(CNC(=O)Nc2ccc(=O)n(C)c2)cc1 | 7.79
CN(C)C(=O)CN1C[C@H]2CCN(C(=O)c3ccccc3)CC[C@H]2S1(=O)=O | 4.3
O=C(Nc1cccnc1)[C@H]1CO[C@H]2CCN(c3ncc(F)cn3)C[C@H]2C1 | 8.11
CC(C)c1nc(CNC2CCCN(c3cccnn3)C2)no1 (stereo not drawn) | 50.6
O=C(NC1CC1)c1ccc2ccc(N3CCN(CC4CC4)CC3)n2c1 | 45.1
CCCOCC1CCN(C(=O)Cn2cccc(OC)c2=O)C1 (stereo not drawn) | 10.3
Cn1cc(NC(=O)N2CCCC2c2ccccn2)ccc1=O (stereo not drawn) | 69.3
CCn1ncnc1C1CC(=O)NCc2nc(N3CCOCC3)sc21 (stereo not drawn) | 9.45
CCN1C(=O)COC[C@@H]1[C@H](O)c1ccc(NC(=O)COC)cc1 | -5.47
Cc1occc1C(=O)N1C[C@@H]2OCCN(CCN3CCCC3)[C@@H]2C1 | 4.9

Compound | Percent Effect [%]
CC(C)(O)CCc1cccc(C(=O)NCc2cnn3cccnc23)c1 | 1.82
Cc1noc(C)c1CN1CCO[C@H]2CN(Cc3ccc(F)cc3)C[C@H]21 | 7.2
CSc1ncccc1C(=O)N1C[C@H]2CC[C@@H]1CN(c1ncccn1)C2 | 1.67
CCS(=O)(=O)N1Cc2c(Cn3ccnc3)nn(C)c2C1 | 2.67
NCC1Cc2cccc(-c3nccc(N4CCC(O)CC4)n3)c2O1 (stereo not drawn) | 20.4
O=C(c1ccco1)N1CC[C@H]2[C@H]1CC(=O)N2c1cccnc1 | 0
COc1cccn(CC(=O)N2CCCC3(CCCO3)CC2)c1=O (stereo not drawn) | 71.3
Cc1cc(C(=O)N2C[C@@H]3COC[C@]3(c3nnc(C)o3)C2)on1 | 0.99
CC(C)N1CCN(c2ccc3ccc(C(=O)NC4CCCC4)cn23)CC1 | 60.2
CC1CCN(c2ccc(C(=O)N3CCCC3c3nncn3C)cn2)CC1 (stereo not drawn) | 3.87
CNC(=O)[C@H]1C[C@@H]2CN(C(=O)NC(C)C)C[C@H]1O2 | 1.03
Fc1cccc(CN2CCC(c3cc4ncccc4cn3)CC2)c1F | 33.9
NCC1CCN(C2CCN(c3ccc(-c4ccco4)cc3)CC2)C1 (stereo not drawn) | 50.6
Cc1ccccc1C(=O)N1CC[C@@H]2CN(c3ncccn3)CCO[C@@H]2C1 | 0.98
CS(=O)(=O)N1CCN(c2ccc3ccc(C(=O)NC4CC4)cn23)CC1 | 52.4
CN1CCCCC1c1ncc2c(n1)CCN(Cc1ccc(Cl)c(F)c1)C2 (stereo not drawn) | 30
O=C1N(CC2CC2)CCC12CCN(c1ncccn1)CC2 | 4.51
Cn1cc(NC(=O)N2CCC2c2ccccc2)ccc1=O (stereo not drawn) | 22.6
O=C(C1CCC1)N1CC[C@@H]2CN(Cc3cccnc3)S(=O)(=O)[C@@H]2CC1 | 11.6
CCOC(=O)[C@]12CCCN(Cc3ccco3)C[C@H]1CN(S(C)(=O)=O)C2 | 1.68
CCN1CCO[C@@H]2CN(C(=O)NCc3ccccc3)CC[C@@H]2C1 | 1.06
Cc1ccc(CN2CCC[C@]3(C(=O)O)CN(CC4CC4)C[C@@H]3C2)s1 | -3.17
CN1CCC(NC(=O)[C@H]2CC[C@@H]3[C@@H](CCN3c3ncccn3)O2)CC1 | 5.75
O=C(O)c1cncc(Cc2ccccc2F)c1 | -0.376
O=C(OCc1ccccc1)N1CC[C@H]2CC(CO)O[C@@H]2C1 (stereo partly drawn) | -3.09
